Results published in PubChem BioAssay (NCI).
Compounds without any hit were thinned out: in the full panel of roughly 83,000, 20% have a hit.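 For each line, cells grew in 96-well plates with the test compound present at a single concentration for 48 hours.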 A number with no mark means an inactive call. The source made the active and inactive calls. The calls were made as follows: active = growth percent below 10; inactive = the rest.

These molecules were tested on NCI-H322M lung (assay: NCI-60 one-dose screen, 48 h (100 = growth as untreated, 0 = no growth, -100 = all killed)). Conditions: 10 µM unless noted.
Molecule CCOC(=O)/C=C/c1cccc2c1C(=O)NC(C)(c1cc3cc(Cl)ccc3oc1=O)N2 (stereo not drawn) has a growth of 56.4%.
With O=C(C1=CNC(=S)NC1c1ccc(O)cc1)c1cc2ccccc2oc1=O (stereo not drawn) the growth was 106%.
With COc1cccc(-c2nc(Nc3ccc(S(N)(=O)=O)cc3)c3ccccc3n2)c1 the growth was 50.3%.
CC12CC[C@@H]3[C@]4(C)COC(c5cn[nH]c5-c5ccc(Br)cc5)O[C@@H]4CC[C@@]3(C)[C@@H]1CC(C1=CCOC1=O)O2 (stereo partly drawn) was tested, and the growth was 66.1%.
Molecule COc1ccc2[nH]c(O)c(N=NC(=O)Cn3c(-c4ccccc4)nc4cc(C)ccc43)c2c1 has a growth of 49.5%.
C(=C\c1cc(/C=C/c2ccccc2)c2ccccc2n1)/c1ccccc1 gave a growth of 120%.
With COc1cc2c(c(OC)c1OC)C(=O)CC(c1cccc(NC(=O)c3cc([N+](=O)[O-])ccc3Cl)c1)O2 (stereo not drawn) the growth was 55.7%.
O=C(CCN1C(=O)/C(=C/c2ccc(F)cc2)SC1=S)N1CCOCC1 was tested, and the growth was 80.2%.
CC1(C)CC[C@]2(C(=O)Nc3ccc(F)cc3)CC[C@]3(C)C(=CCC4[C@@]5(C)C[C@@H](O)[C@H](O)[C@@](C)(CO)C5CC[C@]43C)C2C1 (stereo partly drawn) was tested, and the growth was 72.7%.
COc1ccc(-c2nnc3ccc(N/N=C/c4ccc(C)cc4)nn23)cc1 showed a growth of 85.3%.
With COc1ccc2c(c1)c(-c1cc3nc(-c4cn(C)c5ncccc45)cc(N)n3n1)cn2C the growth was -8.29% (active).
O=C(COc1ccc(NC(=O)Nc2ccccc2)cc1)N=Nc1c(O)[nH]c2ccc([N+](=O)[O-])cc12 was tested, and the growth was 37.7%.
CCCCCCn1c(O)c(N=Nc2nc(-c3cc4ccccc4oc3=O)cs2)c2ccccc21 showed a growth of 53.1%.
For COc1ccc(NC(=O)Cn2c3c(sc2=O)[C@H]2[C@@H](O)[C@@H](O)[C@H](O)[C@@H]2CS3)cc1, the growth was 101%.
Molecule CN1CCN(/C(=N\c2sc(-c3ccccc3)nc2-c2ccccc2)c2ccccc2)CC1 has a growth of 82.8%.
Molecule CC12CC[C@@H]3[C@]4(C)COC(c5cn[nH]c5-c5cccc(Br)c5)O[C@@H]4CC[C@@]3(C)[C@@H]1CC(C1=CCOC1=O)O2 (stereo partly drawn) has a growth of 48.6%.
In the case of Brc1ccc(-c2n(Cc3ccc4ccccc4c3)c(-c3ccccc3)c(-c3ccccc3)[n+]2Cc2ccc3ccccc3c2)cc1, the growth is reported as -99.1% (active).
In the case of O=C(NN1C(=O)/C(=C/C=C/c2ccc([N+](=O)[O-])o2)SC1=S)c1ccc(Cl)cc1, the growth is reported as -100% (active).
